# Results reported in ChEMBL document CHEMBL3433997, “St. Jude Leishmania screening dataset” (2016).
# Target: Solute carrier family 2, facilitated glucose transporter member 1 (Homo sapiens) (UniProt P11166)
# Experiment: ST_JUDE_LEISH: Cytotoxicity at 2uM final concentration against transgenic Leishmania Mexicana promastigotes LmGLUT1 that are glucose transport deficient and complemented with the human glucose transporter GLUT1. Activity is measured by DNA content using SYBR green in vitro
# Assay type: functional
# Solute carrier family 2, facilitated glucose transporter member 1 (Homo sapiens), sequence (P11166 whole entry): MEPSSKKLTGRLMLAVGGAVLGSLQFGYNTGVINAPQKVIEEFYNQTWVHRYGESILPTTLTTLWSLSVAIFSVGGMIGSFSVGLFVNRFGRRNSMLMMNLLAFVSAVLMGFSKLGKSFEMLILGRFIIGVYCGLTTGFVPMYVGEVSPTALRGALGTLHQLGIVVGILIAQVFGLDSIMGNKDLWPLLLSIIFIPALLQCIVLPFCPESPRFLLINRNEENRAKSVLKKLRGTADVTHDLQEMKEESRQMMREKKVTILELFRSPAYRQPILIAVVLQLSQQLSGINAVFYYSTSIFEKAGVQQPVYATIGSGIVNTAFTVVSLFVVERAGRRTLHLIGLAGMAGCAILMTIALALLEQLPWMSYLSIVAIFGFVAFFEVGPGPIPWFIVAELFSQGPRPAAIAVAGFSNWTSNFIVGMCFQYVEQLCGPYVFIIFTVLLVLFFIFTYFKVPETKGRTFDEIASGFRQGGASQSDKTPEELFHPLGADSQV
row,Structure (SMILES),inhibition
1,CS(=O)(=O)c1ccc2c(c1)CCN(CCC1CCC(NC(=O)C(=Cc3cccc(C#N)c3)c3ccc(-c4ccccc4)cc3)CC1)CC2 (stereo not given),1.14%
2,Nc1ncc(-c2cc3ccccc3o2)c(N)n1,3.02%
3,N=c1n(CCN2CCCC2)c2ccccc2n1CC(O)c1ccc(Cl)c(Cl)c1 (stereo not given),1.98%
4,CC(=O)Nc1ccc(CN(Cc2ccc(C)cc2)Cc2cccc(Oc3ccccc3)c2)cc1,2.75%
5,N#Cc1cccc(NC(=O)C2=C(CCc3ccc4c(c3)OCO4)NC(=O)NC2c2cccc(C#N)c2)c1 (stereo not given),-0.43%
6,Cc1ccc2ccncc2c1N,7.9%
7,CCN(CC)C(=S)N/N=C1/C(=O)Nc2c(C)cccc21,6.57%
8,O=C(Nc1ccc(S(=O)(=O)N2CCCCC2)cc1)c1cc(-c2ccccc2O)n[nH]1,11.8%
9,CC(C)(C)SC1SC(SC(C)(C)C)C(OC(=O)c2ccccc2)C(OC(=O)c2ccccc2)C1OC(=O)c1ccccc1 (stereo not given),-0.52%
10,COc1ccc(CNCc2ccc(-c3cccc(-c4nc5ccccc5[nH]4)c3)cc2)cc1,5.98%
11,O=C(Nc1cccc(Cl)c1)OC1CCCN2CCCCC12 (stereo not given),10.8%
12,CN1CCC(N(Cc2ccc(-c3ccc(C(F)(F)F)cc3)cc2)C(=O)Cn2c(SCc3cccc(F)c3F)cc(=O)c3c2CCC3)CC1,-1.29%
13,COc1cc(NC2=NS(=O)(=O)c3cc(Cl)ccc3N2C)cc(OC)c1OC,6.86%
14,O=C(NC1CCN(Cc2ccccc2)CC1)c1ccc(CNC2CCN(Cc3ccccc3)CC2)cc1,4.84%
15,CCNc1cc(C(=O)N[C@@H](Cc2ccccc2)[C@H](O)CNCCCc2ccc(OC)cc2)cc(N2CCCC2=O)c1,0.4%
